The full list was thinned out, with hits kept by preference.
ALOX12 inh – blocks human arachidonate 12S-lipoxygenase | P18054 | purified 12hLO, xylenol orange hydroperoxide absorbance | Potency, µM (series often up to 108 µM), without a hit: at the highest dose activity change, negative = inhibition, usual class: inhibitors | 580,000 tested, 1.1% active | AID 1671190; note: % is set by controls: 0 for no effect and ±100 for the full control effect
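Hydroperoxide product was detected by ferrous iron/xylenol orange as the 573 to 405 nm absorbance ratio. Arachidonic acid at 40 uM (final) was turned over for 30 min at room temperature by 150 nM human 12hLO, pH 7.0 Hepes buffer, after 15 min compound preincubation.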
VDR inh – blocks the human vitamin D receptor | VDR-SRC2-3 peptide fluorescence polarization, 2 h | AID 504847 | P11473 | Potency, µM, for the others: max response, negative = inhibition, hits mostly inhibitors | 400,000 tested, 0.93% active; note: % is set by controls: 0 for no effect and ±100 for the full control effect
Target sequence (P11473 whole entry, looked up): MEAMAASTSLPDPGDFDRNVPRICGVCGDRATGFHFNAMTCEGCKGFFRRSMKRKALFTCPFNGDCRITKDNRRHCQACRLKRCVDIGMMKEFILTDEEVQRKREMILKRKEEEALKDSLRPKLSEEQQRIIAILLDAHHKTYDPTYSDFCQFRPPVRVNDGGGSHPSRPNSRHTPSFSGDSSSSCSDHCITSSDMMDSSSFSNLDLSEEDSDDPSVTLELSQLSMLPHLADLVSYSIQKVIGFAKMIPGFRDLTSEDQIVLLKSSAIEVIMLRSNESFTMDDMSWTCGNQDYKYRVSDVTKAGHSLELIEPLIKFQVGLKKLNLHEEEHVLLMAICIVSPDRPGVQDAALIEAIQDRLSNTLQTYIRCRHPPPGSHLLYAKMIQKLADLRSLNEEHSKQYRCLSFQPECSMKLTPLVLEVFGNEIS
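Signal is fluorescence polarization, reporting how far test compounds block the interaction of VDR with the SRC2-3 coregulator peptide after a 2 h room-temperature incubation.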
G9a inh – blocks human histone lysine methyltransferase G9a; G9a H3K9 monomethylation, AlphaScreen, 2 h; Potency, µM (series often up to 102 µM), for inactives: at the highest dose activity, negative = inhibition, most hits filed as inhibitors; 350,000 tested, 8.8% active; note: % is set by controls: 0 for no effect and ±100 for the full control effect; nearly all actives have a fitted effect of over 75% in size
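G9a (20 nM) was preincubated 15 min with compound, then reacted 2 h at room temperature with 500 nM biotin-H3K9 peptide and 20 µM SAM. Monomethyl-H3K9 detected by AlphaScreen using anti-H3K9me1 antibody.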
Glioma ERSR ind – ER stress response induction in glioma; U87-MG GRP78 promoter luciferase reporter, 16 h; Potency, µM, for inactives: top-dose activation, actives largely listed as activators; 420,000 tested, 0.02% active; AID 602332; note: series mostly up to about 76 µM; % of control where 0% means no effect; nearly all actives have a fitted effect of over 35% in size
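ERSR induction read as luciferase luminescence (Bright-Glo, 10 min at room temperature) in stably transfected human U87-MG glioma cells exposed to compounds for 16 h, using GRP78 as sensor.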
Sfp inh – Sfp phosphopantetheinyl transferase inhibition; Biochemical Sfp PPTase activity, qHTS; Potency, µM, for inactives: largest response in the series, negative = inhibition, usual class: inhibitors; 310,000 tested, 3.5% active;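 note: the enzyme is Sfp with the accession as filed and its product quenches rhodamine fluorescence; 0% = enzyme reaction without inhibitor and -100% = no enzyme wells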
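Reaction rates are the 30-min fluorescence difference (ex 525, em 598 nm) in wells containing 15 nM Sfp, 5 uM rhodamine-CoA and 12.5 uM BHQ-2-YbbR at pH 7.6 with 10 mM MgCl2.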
Active calls of the source: *; ? = inconclusive; . = no result shown; [ ] = dose if it differs, or a comment. Calls come from the whole dose curve; as a rule, active = well fitted curve in the direction sought with a large enough effect; inconclusive = small, poorly fitted or top-dose-only effect, or another doubt; inactive = no such curve, though single readings can be large; an effect the other way counts as inactive or inconclusive. Potency is the fitted concentration of half-maximal effect.

SMILES	ALOX12 inh	VDR inh	G9a inh	Glioma ERSR ind	Sfp inh
Cc1ccc(C2=NS(=O)(=O)N(C)C(C(=O)N3CCN(c4ccccc4)CC3)=C2)cc1	-5.9%	.	.	.	.
CC1CCN(C(=O)CCC[C@@H]2[C@H]3CCCN4CCC[C@@H](CN2C)[C@@H]34)CC1	20.1%	.	.	.	.
CCCNC(=O)N1CCC(c2noc(COc3ccc(C)cc3)n2)CC1	33.7%	.	.	.	.
Cc1nncn1CCN1C(=O)N(CCc2ccccc2)C2(CCNCC2)C1=O	-23.6%	.	.	.	.
Cc1cc(C)c(C(=O)COC(=O)c2ccc(C=O)cc2)c(C)c1	4.9%	.	.	.	.
CCc1cccc(CC)c1NC(=O)CN1CCN(S(=O)(=O)c2ccccc2)CC1	-0.4%	-11.0%	44.7µM*	-2.7%	5.4%
CCOc1ccccc1C1NC(=O)NC(CN2CCN(c3ccccn3)CC2)=C1C(=O)OC (stereo not drawn)	-25.7%	.	.	.	.
CCOc1ccc(C(=O)NC2CCCN(c3cc(-c4ccc(F)cc4)[nH]n3)C2)cc1 (stereo not drawn)	14.1%	.	.	.	.
CC(C)OC(=O)C(=O)NNc1ccccc1	?	8.7%	?	-3.1%	-23.3%
Cc1ccc(CN=c2c([N+](=O)[O-])nn(-c3ccc(Cl)cc3)n2O)cc1	?	-15.6%	50.1µM*	0.2%	?
Cc1ccccc1NC(=S)Nc1ccc2[nH]c(=O)[nH]c2c1	?	2.1%	50.1µM*	-0.9%	-28.2%
CC(=O)c1ccc(OCC(O)CN(C)Cc2cccs2)cc1 (stereo not drawn)	?	9.9%	3.55µM*	-3.7%	56.2µM*
O=C(NCc1ccncc1)c1cc(C2CC2)nc2ccccc12	12.4%	.	.	.	.
O=C1NCCCCCCN(C(=O)NC2CCCCC2)[C@H]2C[C@H](C(=O)N3CCc4ccccc4C3)C[C@@H]12	2.1%	.	.	.	.
COc1ccc(NC(=O)CSc2nnnn2-c2ccccc2F)cc1	196.1%	-5.4%	?	-1.8%	19.5%
CS(=O)(=O)Nc1cccc(NC(=O)c2ccc(-n3ccnc3)c3ccoc23)c1	10µM*	.	.	-3.0%	.
CCN1c2cc(C(=O)Nc3ccc(F)cc3)ccc2C(=O)N2CCCC21 (stereo not drawn)	20.6%	.	.	.	.
CSCC[C@H](NC(=O)Cc1c(C)c2cc3c4c(oc3cc2oc1=O)CCCC4)C(=O)O	-4.1%	-22.5%	44.7µM*	-1.9%	-6.1%
CCOC(=O)c1cnc2ccc(OCC)cc2c1NCc1ccccc1	-7.6%	-18.1%	100.6%[59 µM]	-1.2%	31.6µM*
CCN1CCN(c2ccc(S(=O)(=O)N3CCCCC3)cc2NC(=O)c2ccc([N+](=O)[O-])s2)CC1	?	0.1%	10µM*	-5.7%	.
COc1cc(C2C3=C(CC(C)(C)CC3=O)OC(N)=C2[N+](=O)[O-])ccc1O (stereo not drawn)	-8.1%	1.7%	50.1µM*	-7.9%	2.1%
CCOc1cccc(-c2cc(C(=O)O)c3ccc(C)c(C)c3n2)c1	39.8µM*	.	.	.	.
O=Cc1ccc(-c2ccc([N+](=O)[O-])cc2Cl)o1	1.5%	-5.4%	35.5µM*	-2.3%	-26.6%
N#Cc1ccccc1CSc1nnnn1-c1ccc(Cl)cc1	27.9%	.	.	.	.
Cc1noc(C)c1CC(=O)NC1CCCc2c1[nH]c1c(Cl)cccc21 (stereo not drawn)	7.1%	.	.	.	.
SMILES	ALOX12 inh	VDR inh	G9a inh	Glioma ERSR ind	Sfp inh
COc1ccccc1OCC(=O)N1CCCC(Nc2ccc(C)c(C)c2)C1 (stereo not drawn)	-20.2%	-16.0%	.	-1.0%	3.1%
CC(C)NC(=S)N(C)C1(c2ccccc2Cl)CCCCC1=O (stereo not drawn)	2.3%	10.4%	14.8%[59 µM]	-3.5%	12.6%
O=C1c2cccc(Sc3ccccc3)c2C(=O)c2c(Sc3ccccc3)cccc21	0.0%	-8.8%	1µM*	4.1%	-23.5%
Cc1ccc(-c2nn(-c3ccccc3)cc2C2CC(c3ccccc3)=NN2C(=O)CCC(=O)O)cc1 (stereo not drawn)	-38.7%	12.8%	.	-5.2%	-20.4%
CN(C)c1ccc(C(CNS(=O)(=O)c2ccc(Br)cc2)N2CCOCC2)cc1 (stereo not drawn)	-26.1%	3.1%	?	-1.7%	.
COc1cc(/C=c2\s/c(=C\C(=O)C(C)(C)C)[nH]c2=O)cc(Cl)c1OC(C)C	-1.3%	.	.	.	.
CC(C)CNC(=O)c1coc(COc2ccc3c(c2)C(c2cccc(F)c2)N(C(=O)C2CC2)CC3)n1 (stereo not drawn)	-2.1%	.	.	.	.
Cn1cnc(S(=O)(=O)Nc2cc(-c3ccc(Cl)cc3)nn2C)c1	5.1%	-2.9%	50.1µM*	-2.4%	10.7%
O=C(O)/C=C/C(=O)Nc1ccc(Oc2ccccc2)cc1	?	-11.2%	.	-0.4%	14.7%
CCOc1ccc(S(=O)(=O)NCC(c2ccc(N(C)C)cc2)N2CCCC2)cc1 (stereo not drawn)	-16.2%	5.8%	20µM*	-3.3%	.
Cc1ccccc1NC(=S)NC1CCCC1	?	-1.7%	-7.1%	0.6%	5.3%
